The supplement of paper PMC11732987, “Enantioselective OTUD7B fragment discovery through chemoproteomics screening and high-throughput optimisation” (Communications Chemistry, 2025)

Experiments:
Assay in all cases: log2 ratio of Biotin-Ahx-Ub-VS probe labelling (fragment/DMSO); higher = less target engagement (more negative = stronger competition), active = hit call of the paper (q ≤ 0.05, log2 ratio ≤ -1)
Settings in all cases: compound concentration: 200 uM; treatment time: 3 h
USP34 = USP34 (UniProt Q70CQ2)
Outline: (§1)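 The table lists average log2 ratios of fragment over vehicle, from an unpaired t-test on global-median-normalised Spectronaut label-free quantities. Proteins with ≥2 unique peptides were used. Samples were HEK293T lysate (495 µg) treated in triplicate with fragment at 200 µM or vehicle for 3 h, then with Biotin-Ahx-Ub-VS (0.5 µM final) for 1 h, with labelled DUBs NeutrAvidin-enriched and run by diaPASEF LC-MS/MS.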

USP36 = target: T1, USP36 (UniProt Q9P275)
T1 sequence (whole entry): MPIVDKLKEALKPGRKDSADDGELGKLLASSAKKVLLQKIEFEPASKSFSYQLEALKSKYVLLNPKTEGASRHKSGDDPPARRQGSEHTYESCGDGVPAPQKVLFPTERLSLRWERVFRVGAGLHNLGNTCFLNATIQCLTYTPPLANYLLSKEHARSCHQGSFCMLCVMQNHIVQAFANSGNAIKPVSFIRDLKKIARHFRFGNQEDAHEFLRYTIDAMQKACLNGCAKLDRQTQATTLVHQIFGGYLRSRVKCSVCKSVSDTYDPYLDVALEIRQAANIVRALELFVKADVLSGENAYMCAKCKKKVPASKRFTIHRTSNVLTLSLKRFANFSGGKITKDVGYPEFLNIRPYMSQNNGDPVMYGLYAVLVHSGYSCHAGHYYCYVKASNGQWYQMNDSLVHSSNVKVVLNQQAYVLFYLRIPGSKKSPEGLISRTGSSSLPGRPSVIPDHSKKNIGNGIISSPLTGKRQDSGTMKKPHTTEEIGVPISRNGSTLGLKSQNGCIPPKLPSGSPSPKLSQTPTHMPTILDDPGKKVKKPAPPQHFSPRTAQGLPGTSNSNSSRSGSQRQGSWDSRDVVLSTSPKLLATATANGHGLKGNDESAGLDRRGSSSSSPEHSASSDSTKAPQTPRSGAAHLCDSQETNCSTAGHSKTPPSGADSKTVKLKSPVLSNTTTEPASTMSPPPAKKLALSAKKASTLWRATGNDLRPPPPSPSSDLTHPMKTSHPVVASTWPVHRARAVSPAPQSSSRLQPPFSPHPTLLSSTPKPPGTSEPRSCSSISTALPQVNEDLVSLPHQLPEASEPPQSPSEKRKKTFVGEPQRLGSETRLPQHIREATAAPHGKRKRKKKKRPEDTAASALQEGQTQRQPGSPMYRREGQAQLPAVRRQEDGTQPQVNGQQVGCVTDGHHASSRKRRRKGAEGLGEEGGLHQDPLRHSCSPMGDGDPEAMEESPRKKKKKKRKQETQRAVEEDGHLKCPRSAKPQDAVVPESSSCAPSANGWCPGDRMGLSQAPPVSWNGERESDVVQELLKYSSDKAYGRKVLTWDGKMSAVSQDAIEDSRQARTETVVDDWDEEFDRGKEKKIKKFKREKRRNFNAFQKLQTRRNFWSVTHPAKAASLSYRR
Outline: as §1

USP38 = target: T2, USP38 (UniProt Q8NB14)
T2 sequence (whole entry): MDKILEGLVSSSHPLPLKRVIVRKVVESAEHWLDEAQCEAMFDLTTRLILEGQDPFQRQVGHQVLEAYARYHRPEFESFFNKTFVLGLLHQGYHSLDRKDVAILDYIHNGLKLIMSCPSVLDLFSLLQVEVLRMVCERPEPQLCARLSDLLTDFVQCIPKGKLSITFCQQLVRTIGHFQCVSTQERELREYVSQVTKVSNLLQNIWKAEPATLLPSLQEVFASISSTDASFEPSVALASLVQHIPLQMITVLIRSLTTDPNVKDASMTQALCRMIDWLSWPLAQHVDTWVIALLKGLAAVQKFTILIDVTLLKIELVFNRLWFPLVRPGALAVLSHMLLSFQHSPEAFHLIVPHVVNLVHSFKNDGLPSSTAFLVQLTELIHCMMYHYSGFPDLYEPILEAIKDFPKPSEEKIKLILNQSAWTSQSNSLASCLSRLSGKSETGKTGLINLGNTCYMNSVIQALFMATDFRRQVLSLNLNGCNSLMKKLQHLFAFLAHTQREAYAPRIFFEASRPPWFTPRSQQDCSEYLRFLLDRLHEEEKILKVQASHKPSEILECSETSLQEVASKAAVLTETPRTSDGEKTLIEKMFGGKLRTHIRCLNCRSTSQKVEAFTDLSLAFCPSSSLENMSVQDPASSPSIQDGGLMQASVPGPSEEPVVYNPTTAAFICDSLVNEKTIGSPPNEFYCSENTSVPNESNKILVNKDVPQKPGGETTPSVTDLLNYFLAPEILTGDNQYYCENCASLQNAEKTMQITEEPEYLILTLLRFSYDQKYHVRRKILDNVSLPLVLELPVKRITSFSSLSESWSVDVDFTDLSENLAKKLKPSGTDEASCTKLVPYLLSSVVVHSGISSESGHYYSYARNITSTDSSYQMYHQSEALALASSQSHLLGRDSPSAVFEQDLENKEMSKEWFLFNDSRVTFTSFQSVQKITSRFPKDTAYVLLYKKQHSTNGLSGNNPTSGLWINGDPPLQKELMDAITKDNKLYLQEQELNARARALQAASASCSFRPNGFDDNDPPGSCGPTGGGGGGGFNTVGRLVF
Outline: as §1

USP39 = target: T3, USP39 (UniProt Q53GS9)
T3 sequence (whole entry): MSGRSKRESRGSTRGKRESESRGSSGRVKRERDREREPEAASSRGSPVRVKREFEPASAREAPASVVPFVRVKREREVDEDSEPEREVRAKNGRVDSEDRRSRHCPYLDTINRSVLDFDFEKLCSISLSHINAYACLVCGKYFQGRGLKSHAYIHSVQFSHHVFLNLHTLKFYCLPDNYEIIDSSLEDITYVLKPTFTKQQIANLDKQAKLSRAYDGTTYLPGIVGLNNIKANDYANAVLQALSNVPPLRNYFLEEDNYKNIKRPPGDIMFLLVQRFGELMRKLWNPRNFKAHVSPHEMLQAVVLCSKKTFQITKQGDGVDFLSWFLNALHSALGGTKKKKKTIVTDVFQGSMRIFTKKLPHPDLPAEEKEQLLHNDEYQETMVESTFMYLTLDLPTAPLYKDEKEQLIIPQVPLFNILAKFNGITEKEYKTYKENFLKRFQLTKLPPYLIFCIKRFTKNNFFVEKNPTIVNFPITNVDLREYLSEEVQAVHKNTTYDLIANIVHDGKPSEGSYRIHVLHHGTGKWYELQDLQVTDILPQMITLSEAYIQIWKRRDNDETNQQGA
Outline: as §1

USP4 = target: T4, USP4 (UniProt Q13107)
T4 sequence (whole entry): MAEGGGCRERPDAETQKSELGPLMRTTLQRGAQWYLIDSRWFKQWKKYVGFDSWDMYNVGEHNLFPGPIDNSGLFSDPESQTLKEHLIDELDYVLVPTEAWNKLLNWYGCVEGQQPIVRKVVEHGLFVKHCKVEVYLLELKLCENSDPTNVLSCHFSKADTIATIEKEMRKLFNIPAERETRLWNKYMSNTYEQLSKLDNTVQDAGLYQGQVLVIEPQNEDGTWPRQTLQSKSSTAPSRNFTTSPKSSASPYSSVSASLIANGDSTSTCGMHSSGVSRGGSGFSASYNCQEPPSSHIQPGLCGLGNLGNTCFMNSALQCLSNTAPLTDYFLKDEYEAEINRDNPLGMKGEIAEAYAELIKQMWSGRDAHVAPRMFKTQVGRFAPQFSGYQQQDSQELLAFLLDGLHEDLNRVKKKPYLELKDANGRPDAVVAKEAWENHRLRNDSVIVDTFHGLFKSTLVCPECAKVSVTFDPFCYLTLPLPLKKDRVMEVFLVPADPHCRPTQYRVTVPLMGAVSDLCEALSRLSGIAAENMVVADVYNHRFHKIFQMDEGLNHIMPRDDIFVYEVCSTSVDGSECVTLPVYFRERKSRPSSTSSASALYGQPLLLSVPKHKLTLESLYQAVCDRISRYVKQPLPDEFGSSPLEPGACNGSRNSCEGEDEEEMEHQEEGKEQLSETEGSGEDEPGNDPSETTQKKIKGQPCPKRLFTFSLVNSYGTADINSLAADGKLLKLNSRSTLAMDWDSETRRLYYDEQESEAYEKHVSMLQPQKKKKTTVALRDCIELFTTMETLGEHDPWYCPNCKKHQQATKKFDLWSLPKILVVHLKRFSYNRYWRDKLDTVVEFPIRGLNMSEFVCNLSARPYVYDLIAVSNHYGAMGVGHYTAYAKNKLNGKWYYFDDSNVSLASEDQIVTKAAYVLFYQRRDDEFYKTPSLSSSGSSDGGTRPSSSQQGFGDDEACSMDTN
Outline: as §1

Measured: log2 ratio of Biotin-Ahx-Ub-VS probe labelling

Sequence of USP34 (Q70CQ2 whole entry, the tested form may be a part): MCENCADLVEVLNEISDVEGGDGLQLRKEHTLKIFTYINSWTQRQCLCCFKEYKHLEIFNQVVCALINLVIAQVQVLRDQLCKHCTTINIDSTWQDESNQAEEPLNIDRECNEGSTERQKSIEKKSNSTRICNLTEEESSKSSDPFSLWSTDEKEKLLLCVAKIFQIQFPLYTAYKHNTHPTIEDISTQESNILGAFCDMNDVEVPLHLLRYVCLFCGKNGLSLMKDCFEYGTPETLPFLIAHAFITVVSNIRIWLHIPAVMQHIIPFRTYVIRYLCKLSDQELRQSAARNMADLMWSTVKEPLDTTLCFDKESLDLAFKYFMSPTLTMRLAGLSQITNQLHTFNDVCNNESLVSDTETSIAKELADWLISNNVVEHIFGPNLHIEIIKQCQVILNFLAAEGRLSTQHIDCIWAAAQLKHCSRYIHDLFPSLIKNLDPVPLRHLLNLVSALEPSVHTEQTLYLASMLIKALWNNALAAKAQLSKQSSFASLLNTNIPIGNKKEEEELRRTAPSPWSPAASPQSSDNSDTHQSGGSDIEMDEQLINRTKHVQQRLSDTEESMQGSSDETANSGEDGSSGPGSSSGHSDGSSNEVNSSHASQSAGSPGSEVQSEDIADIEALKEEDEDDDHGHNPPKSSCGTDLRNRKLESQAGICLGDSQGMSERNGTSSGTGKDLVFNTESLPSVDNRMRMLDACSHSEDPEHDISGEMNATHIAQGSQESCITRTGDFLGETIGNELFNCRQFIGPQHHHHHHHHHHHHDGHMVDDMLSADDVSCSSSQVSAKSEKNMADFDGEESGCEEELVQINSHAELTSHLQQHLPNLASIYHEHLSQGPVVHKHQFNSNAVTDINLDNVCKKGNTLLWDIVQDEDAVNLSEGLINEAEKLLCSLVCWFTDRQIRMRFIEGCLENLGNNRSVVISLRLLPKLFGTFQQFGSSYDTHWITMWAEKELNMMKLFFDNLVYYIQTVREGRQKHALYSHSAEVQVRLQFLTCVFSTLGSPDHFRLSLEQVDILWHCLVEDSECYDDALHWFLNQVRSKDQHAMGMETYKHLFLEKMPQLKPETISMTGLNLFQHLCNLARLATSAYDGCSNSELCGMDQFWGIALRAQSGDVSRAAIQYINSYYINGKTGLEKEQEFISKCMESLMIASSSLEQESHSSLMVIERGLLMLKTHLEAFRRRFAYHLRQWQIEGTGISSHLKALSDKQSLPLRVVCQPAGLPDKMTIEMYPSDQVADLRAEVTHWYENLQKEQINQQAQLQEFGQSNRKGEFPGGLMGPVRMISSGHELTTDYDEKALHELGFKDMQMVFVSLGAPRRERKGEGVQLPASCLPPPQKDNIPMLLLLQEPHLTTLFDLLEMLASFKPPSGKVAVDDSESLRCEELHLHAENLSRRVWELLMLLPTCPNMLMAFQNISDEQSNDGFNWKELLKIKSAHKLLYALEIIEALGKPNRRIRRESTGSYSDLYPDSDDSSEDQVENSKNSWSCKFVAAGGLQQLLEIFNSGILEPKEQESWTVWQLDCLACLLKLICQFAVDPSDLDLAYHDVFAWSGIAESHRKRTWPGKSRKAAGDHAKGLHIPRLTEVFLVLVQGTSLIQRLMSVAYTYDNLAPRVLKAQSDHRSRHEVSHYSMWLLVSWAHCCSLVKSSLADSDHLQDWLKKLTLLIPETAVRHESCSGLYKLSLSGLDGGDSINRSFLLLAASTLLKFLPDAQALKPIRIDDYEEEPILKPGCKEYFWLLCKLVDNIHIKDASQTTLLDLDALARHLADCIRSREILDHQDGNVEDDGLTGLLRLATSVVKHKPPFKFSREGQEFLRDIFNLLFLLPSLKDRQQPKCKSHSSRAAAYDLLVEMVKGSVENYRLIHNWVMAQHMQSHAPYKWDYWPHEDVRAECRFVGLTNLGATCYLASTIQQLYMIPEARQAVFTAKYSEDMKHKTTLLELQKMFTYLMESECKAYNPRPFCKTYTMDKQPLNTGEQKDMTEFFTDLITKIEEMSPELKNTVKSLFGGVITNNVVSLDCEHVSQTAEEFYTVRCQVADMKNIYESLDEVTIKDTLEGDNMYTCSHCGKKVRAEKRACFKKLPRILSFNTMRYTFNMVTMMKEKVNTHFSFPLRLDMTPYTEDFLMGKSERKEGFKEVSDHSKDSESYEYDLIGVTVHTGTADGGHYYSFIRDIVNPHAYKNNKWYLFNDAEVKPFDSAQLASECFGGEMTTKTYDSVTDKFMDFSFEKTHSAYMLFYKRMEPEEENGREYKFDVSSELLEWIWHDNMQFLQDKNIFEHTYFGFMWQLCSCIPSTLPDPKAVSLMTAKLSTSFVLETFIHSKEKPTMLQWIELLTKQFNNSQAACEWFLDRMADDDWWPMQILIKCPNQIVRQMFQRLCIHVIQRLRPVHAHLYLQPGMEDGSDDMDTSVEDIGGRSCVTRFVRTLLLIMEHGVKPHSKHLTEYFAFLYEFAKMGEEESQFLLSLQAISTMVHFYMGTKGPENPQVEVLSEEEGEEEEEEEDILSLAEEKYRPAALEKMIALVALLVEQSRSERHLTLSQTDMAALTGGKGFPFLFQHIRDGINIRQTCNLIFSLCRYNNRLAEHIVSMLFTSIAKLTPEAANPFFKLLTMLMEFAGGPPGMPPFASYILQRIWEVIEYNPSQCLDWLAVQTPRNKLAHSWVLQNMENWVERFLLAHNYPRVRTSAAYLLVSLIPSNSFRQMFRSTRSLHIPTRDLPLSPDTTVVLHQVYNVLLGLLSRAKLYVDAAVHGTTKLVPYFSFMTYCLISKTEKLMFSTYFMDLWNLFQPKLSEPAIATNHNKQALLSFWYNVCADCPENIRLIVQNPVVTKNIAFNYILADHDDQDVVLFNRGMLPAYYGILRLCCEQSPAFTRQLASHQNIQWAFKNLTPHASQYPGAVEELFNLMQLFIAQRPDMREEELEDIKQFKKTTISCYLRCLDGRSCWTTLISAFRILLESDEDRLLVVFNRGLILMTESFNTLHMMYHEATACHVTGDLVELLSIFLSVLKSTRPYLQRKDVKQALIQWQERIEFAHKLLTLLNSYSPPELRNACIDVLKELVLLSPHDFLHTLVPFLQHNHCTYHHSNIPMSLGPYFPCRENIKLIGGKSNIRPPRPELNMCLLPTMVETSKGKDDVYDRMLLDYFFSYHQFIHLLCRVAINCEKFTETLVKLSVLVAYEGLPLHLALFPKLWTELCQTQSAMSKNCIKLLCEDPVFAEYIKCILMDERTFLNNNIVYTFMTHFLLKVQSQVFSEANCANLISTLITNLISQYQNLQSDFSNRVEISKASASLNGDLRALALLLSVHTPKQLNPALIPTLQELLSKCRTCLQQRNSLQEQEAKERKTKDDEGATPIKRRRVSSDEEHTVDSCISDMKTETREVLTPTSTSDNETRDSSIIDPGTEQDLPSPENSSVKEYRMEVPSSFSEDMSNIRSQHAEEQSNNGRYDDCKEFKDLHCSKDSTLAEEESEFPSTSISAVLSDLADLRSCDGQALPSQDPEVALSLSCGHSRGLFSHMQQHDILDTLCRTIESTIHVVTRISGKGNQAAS

Cc1cc(C(=O)NC2CCN(C(=O)CCl)CC2)no1
inactive: USP34 -0.22 | USP36 -0.0502 | USP38 0.122 | USP39 0.0572 | USP4 -0.111
